# Data as given in PubChem BioAssay AID1159580 (chemical genetic matrix, 2015).
# In all, about 5,500 compounds went through this assay and about 2,000 (36%) were called active. About 18% were inconclusive and are not listed. The list shows a part of the results. Unmarked numbers belong to inactive results. No stated cut-off is given here; in the data, active means normalized growth mostly below about 0.91 (no sharp cut-off); inconclusive means no clear call, values can overlap the other calls; inactive means mostly above about 0.92.
# Assay: chemical genetic growth profiling, strain panel (AID 1159580);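 further: tested at 20 µM; growth read once vehicle control cultures reached saturation at 30 °C; 1 = growth at the plate median or of vehicle wells; lower values mean less growth of the strain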
# Settings: growth OD
# [1] = S. cerevisiae deletion strains, locus YAL013W, strain DEP1, active compounds read low
# [2] = S. cerevisiae deletion strains, locus YBR229C, strain ROT2, active compounds read low
# [3] = S. cerevisiae deletion strains, locus YDL101C, strain DUN1, active compounds read low
# [4] = S. cerevisiae deletion strains, locus YDR150W, strain NUM1, active compounds read low
# [5] = S. cerevisiae deletion strains, locus YEL061C, strain CIN8, active compounds read low
# [6] = S. cerevisiae deletion strains, locus YGR078C, strain PAC10, active compounds read low
# [7] = S. cerevisiae deletion strains, locus YHR030C, strain SLT2, active compounds read low
# [8] = S. cerevisiae deletion strains, locus YHR087W, strain rtc3, active compounds read low
# [9] = S. cerevisiae deletion strains, locus YJL187C, strain SWE1, active compounds read low
# [10] = S. cerevisiae deletion strains, locus YJR043C, strain POL32, active compounds read low
# [11] = S. cerevisiae deletion strains, locus YJR075W, strain HOC1, active compounds read low
# [12] = S. cerevisiae deletion strains, locus YLR039C, strain RIC1, active compounds read low
# [13] = S. cerevisiae deletion strains, locus YLR058C, strain SHM2 (second series), active compounds read low
# [14] = S. cerevisiae deletion strains, locus YLR085C, strain ARP6, active compounds read low
# [15] = S. cerevisiae deletion strains, locus YLR262C, strain YPT6, active compounds read low
# [16] = S. cerevisiae deletion strains, locus YML094W, strain GIM5, active compounds read low
# [17] = S. cerevisiae deletion strains, locus YMR219W, strain ESC1, active compounds read low
# [18] = S. cerevisiae deletion strains, locus YMR263W, strain SAP30, active compounds read low
# [19] = S. cerevisiae deletion strains, locus YNL128W, strain TEP1, active compounds read low
# [20] = S. cerevisiae deletion strains, locus YNL153C, strain GIM3, active compounds read low
# [21] = S. cerevisiae deletion strains, locus YNL298W, strain CLA4 (second series), active compounds read low
# [22] = S. cerevisiae deletion strains, locus YNL322C, strain KRE1, active compounds read low
# [23] = S. cerevisiae deletion strains, locus YNR030W, strain Alg12, active compounds read low
# [24] = S. cerevisiae deletion strains, locus YPL055C, strain LGE1, active compounds read low
# [25] = S. cerevisiae deletion strains, locus YPL241C, strain CIN2, active compounds read low
# [26] = S. cerevisiae deletion strains, locus YPR135W, strain CTF4, active compounds read low
smiles,measurement,setting,value
COc1ccc(-c2ccnc(SCC(=O)NCCSCc3ccco3)n2)cc1,normalized growth,[1],1.01
same,normalized growth,[2],0.998
same,normalized growth,"S. cerevisiae deletion strains, locus YCL061C, strain MRC1, active compounds read low",1.01
same,normalized growth,[3],1
same,normalized growth,[4],0.991
same,normalized growth,[5],1
same,normalized growth,[6],1.01
same,normalized growth,[7],1.09
same,normalized growth,[8],0.998
same,normalized growth,[9],1.02
same,normalized growth,[10],1
same,normalized growth,[11],0.991
same,normalized growth,[12],0.999
same,normalized growth,[13],1
same,normalized growth,[14],0.98
same,normalized growth,[15],1.03
same,normalized growth,[16],1
same,normalized growth,[17],1.01
same,normalized growth,[18],1.01
same,normalized growth,"S. cerevisiae deletion strains, locus YMR307W, strain GAS1, active compounds read low",0.993
same,normalized growth,[19],0.999
same,normalized growth,[20],1.02
same,normalized growth,[21],1.01
same,normalized growth,[22],1.01
same,normalized growth,[23],1.01
same,normalized growth,"S. cerevisiae deletion strains, locus YOL006C, strain TOP1, active compounds read low",1.03
same,normalized growth,[24],1.02
same,normalized growth,[25],1.01
same,normalized growth,[26],1.03
same,normalized growth,"S. cerevisiae strains, strain wild type, active compounds read low",1
O=C(NCCSCc1ccco1)c1ccc(Cl)cc1,normalized growth,[1],0.976
same,normalized growth,[2],0.991
same,normalized growth,[3],0.976
same,normalized growth,[4],0.815
same,normalized growth,[5],0.994
same,normalized growth,[6],0.989
same,normalized growth,[7],0.587 (active)
same,normalized growth,[8],1
same,normalized growth,[9],1
same,normalized growth,[10],0.975
same,normalized growth,[11],1.05
same,normalized growth,"S. cerevisiae deletion strains, locus YKL190W, strain CNB1, active compounds read low",1
same,normalized growth,[12],1.31 [resistant] (active)
same,normalized growth,[13],0.96
same,normalized growth,[14],1
same,normalized growth,[15],1.19 [resistant] (active)
same,normalized growth,[16],0.989
same,normalized growth,[17],0.98
same,normalized growth,[18],0.981
same,normalized growth,[19],0.983
same,normalized growth,[20],0.984
same,normalized growth,[21],0.968
same,normalized growth,[22],0.988
same,normalized growth,[23],0.982
same,normalized growth,[24],0.962
same,normalized growth,[25],0.975
same,normalized growth,[26],1.02
O=C(NCCSCc1cccc(C(F)(F)F)c1)c1ccc(Cl)cc1,normalized growth,"S. cerevisiae deletion strains, locus YAR019C, strain CDC15, active compounds read low",0.968
same,normalized growth,"S. cerevisiae deletion strains, locus YBL105C, strain PKC1, active compounds read low",0.965
same,normalized growth,"S. cerevisiae deletion strains, locus YBR135W, strain CKS1, active compounds read low",0.953
same,normalized growth,"S. cerevisiae deletion strains, locus YBR136W, strain MEC1, active compounds read low",0.979
same,normalized growth,"S. cerevisiae deletion strains, locus YBR160W, strain CDC28, active compounds read low",0.964
same,normalized growth,"S. cerevisiae deletion strains, locus YDL017W, strain CDC7, active compounds read low",0.971
same,normalized growth,"S. cerevisiae deletion strains, locus YDL028C, strain MPS1, active compounds read low",0.947
same,normalized growth,[3],0.975
same,normalized growth,"S. cerevisiae deletion strains, locus YDL108W, strain KIN28, active compounds read low",0.961
same,normalized growth,"S. cerevisiae deletion strains, locus YDL132W, strain cdc53, active compounds read low",0.96
same,normalized growth,"S. cerevisiae deletion strains, locus YDL214C, strain PRR2, active compounds read low",0.891
same,normalized growth,"S. cerevisiae deletion strains, locus YDR052C, strain DBF4, active compounds read low",0.982
same,normalized growth,"S. cerevisiae deletion strains, locus YDR054C, strain cdc34, active compounds read low",0.955
same,normalized growth,"S. cerevisiae deletion strains, locus YDR226W, strain ADK1, active compounds read low",0.973
same,normalized growth,"S. cerevisiae deletion strains, locus YDR477W, strain SNF1, active compounds read low",0.894
same,normalized growth,"S. cerevisiae deletion strains, locus YER123W, strain YCK3, active compounds read low",0.851
same,normalized growth,"S. cerevisiae deletion strains, locus YER133W, strain GLC7, active compounds read low",0.916
same,normalized growth,"S. cerevisiae deletion strains, locus YFL009W, strain cdc4, active compounds read low",0.961
same,normalized growth,"S. cerevisiae deletion strains, locus YFL029C, strain CAK1, active compounds read low",0.965
same,normalized growth,"S. cerevisiae deletion strains, locus YFR003C, strain YPI1, active compounds read low",0.964
same,normalized growth,"S. cerevisiae deletion strains, locus YFR019W, strain FAB1, active compounds read low",0.964
same,normalized growth,"S. cerevisiae deletion strains, locus YFR028C, strain CDC14, active compounds read low",0.965
same,normalized growth,"S. cerevisiae deletion strains, locus YGR040W, strain KSS1, active compounds read low",0.905
same,normalized growth,"S. cerevisiae deletion strains, locus YGR052W, strain FMP48, active compounds read low",0.826
same,normalized growth,"S. cerevisiae deletion strains, locus YGR092W, strain DBF2, active compounds read low",0.733
same,normalized growth,[7],0.614 (active)
same,normalized growth,"S. cerevisiae deletion strains, locus YHR079C, strain IRE1, active compounds read low",0.72
same,normalized growth,"S. cerevisiae deletion strains, locus YHR082C, strain KSP1, active compounds read low",0.871
same,normalized growth,"S. cerevisiae deletion strains, locus YHR205W, strain SCH9, active compounds read low",0.738
same,normalized growth,"S. cerevisiae deletion strains, locus YIL147C, strain SLN1, active compounds read low",0.97
same,normalized growth,"S. cerevisiae deletion strains, locus YJL095W, strain BCK1, active compounds read low",0.743
same,normalized growth,"S. cerevisiae deletion strains, locus YJL128C, strain PBS2, active compounds read low",0.887
same,normalized growth,"S. cerevisiae deletion strains, locus YJL157C, strain FAR1, active compounds read low",0.918
same,normalized growth,"S. cerevisiae deletion strains, locus YJR016C, strain ILV3, active compounds read low",0.959
same,normalized growth,"S. cerevisiae deletion strains, locus YJR066W, strain TOR1 (second series), active compounds read low",0.897
same,normalized growth,"S. cerevisiae deletion strains, locus YJR066W, strain TOR1, active compounds read low",0.769
same,normalized growth,"S. cerevisiae deletion strains, locus YKL048C, strain ELM1, active compounds read low",0.963
same,normalized growth,"S. cerevisiae deletion strains, locus YKL067W, strain YNK1, active compounds read low",0.864
same,normalized growth,"S. cerevisiae deletion strains, locus YKL101W, strain HSL1, active compounds read low",0.917
same,normalized growth,"S. cerevisiae deletion strains, locus YKL193C, strain SDS22, active compounds read low",0.962
same,normalized growth,"S. cerevisiae deletion strains, locus YKL203C, strain TOR2, active compounds read low",0.988
same,normalized growth,"S. cerevisiae deletion strains, locus YLR113W, strain HOG1, active compounds read low",0.736 (active)
same,normalized growth,"S. cerevisiae deletion strains, locus YLR133W, strain CKI1, active compounds read low",0.902
same,normalized growth,"S. cerevisiae deletion strains, locus YLR403W, strain SFP1, active compounds read low",0.896
same,normalized growth,"S. cerevisiae deletion strains, locus YML070W, strain DAK1, active compounds read low",0.903
same,normalized growth,"S. cerevisiae deletion strains, locus YMR001C, strain CDC5, active compounds read low",0.963
same,normalized growth,"S. cerevisiae deletion strains, locus YMR205C, strain PFK2 (second series), active compounds read low",0.885
same,normalized growth,"S. cerevisiae deletion strains, locus YMR277W, strain FCP1, active compounds read low",0.951
same,normalized growth,"S. cerevisiae deletion strains, locus YNL006W, strain LST8, active compounds read low",0.967
same,normalized growth,"S. cerevisiae deletion strains, locus YNL020C, strain ARK1, active compounds read low",0.896
same,normalized growth,"S. cerevisiae deletion strains, locus YNL161W, strain CBK1, active compounds read low",0.973
same,normalized growth,"S. cerevisiae deletion strains, locus YNL183C, strain NPR1, active compounds read low",0.819
same,normalized growth,"S. cerevisiae deletion strains, locus YNL207W, strain RIO2, active compounds read low",0.969
same,normalized growth,"S. cerevisiae deletion strains, locus YNL222W, strain SSU72, active compounds read low",0.965
same,normalized growth,"S. cerevisiae deletion strains, locus YNL307C, strain MCK1 (second series), active compounds read low",0.86
same,normalized growth,"S. cerevisiae deletion strains, locus YOL078W, strain AVO1, active compounds read low",0.963
same,normalized growth,"S. cerevisiae deletion strains, locus YOL136C, strain PFK27, active compounds read low",0.896
same,normalized growth,"S. cerevisiae deletion strains, locus YOR061W, strain CKA2, active compounds read low",0.849
same,normalized growth,"S. cerevisiae deletion strains, locus YOR119C, strain RIO1, active compounds read low",0.916
same,normalized growth,"S. cerevisiae deletion strains, locus YOR231W, strain MKK1, active compounds read low",0.764
same,normalized growth,"S. cerevisiae deletion strains, locus YOR329C, strain SCD5, active compounds read low",0.965
same,normalized growth,"S. cerevisiae deletion strains, locus YPL031C, strain PHO85, active compounds read low",0.892
same,normalized growth,"S. cerevisiae deletion strains, locus YPL153C, strain RAD53, active compounds read low",0.892
same,normalized growth,"S. cerevisiae deletion strains, locus YPL204W, strain HRR25, active compounds read low",0.886
same,normalized growth,"S. cerevisiae deletion strains, locus YPL209C, strain IPL1, active compounds read low",0.968
same,normalized growth,"S. cerevisiae deletion strains, locus YPL256C, strain CLN2, active compounds read low",0.797 (active)
same,normalized growth,"S. cerevisiae deletion strains, locus YPR025C, strain CCL1, active compounds read low",0.957
same,normalized growth,"S. cerevisiae deletion strains, locus YPR106W, strain ISR1, active compounds read low",0.947
same,normalized growth,"S. cerevisiae deletion strains, locus YPR111W, strain DBF20, active compounds read low",0.93
same,normalized growth,"S. cerevisiae deletion strains, strain NNK1, active compounds read low",0.954
same,normalized growth,"S. cerevisiae deletion strains, strain TSCII, active compounds read low",0.959
